The values that follow come from the supplement of paper PMC7156485.

Conditions in all cases: concentration: 10 µM; 24 h
For assay [1], the system named is HCC1569. Briefly: cell number relative to DMSO (% of DMSO); higher = more cells (less growth inhibition / toxicity). The method, boiled down:
(§1)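 Cell number or H1.0 nuclear intensity appears as percent of the plate control, based on the median of replicates. Measurements came from HCC1569 and TDF cells exposed in triplicate to compounds at 10 µM for 24 h at 37 °C, then imaged in six fields per well at ×10. Positional effects were smoothed out of HCC1569 values.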

Assay [2] has as its system TDF. Described as above. The gist of the method:
as §1

Assay [3] relates to TDF. Put plainly: H1.0 immunofluorescence intensity relative to DMSO (% of DMSO); higher = stronger H1.0 induction, active = 120 or more. The method, boiled down: as §1
In assay [4] the test system is HCC1569. Briefly: H1.0 immunofluorescence intensity relative to DMSO (% of DMSO); higher = stronger H1.0 induction, active = 140 or more. The method, boiled down: as §1

± gives the standard deviation of the averaged measurements.
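For H1.0 immunofluorescence intensity relative to DMSO in this document: TDF is a line of transformed human dermal fibroblasts of mesenchymal origin.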
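For cell number relative to DMSO in this document: TDF denotes transformed human dermal fibroblasts of mesenchymal origin.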

As to `COc1cccc2c1C(=O)c1c(O)c3c(c(O)c1C2=O)CC(O)(C(=O)CO)CC3OC1CC(N)C(O)C(C)O1.Cl` (configuration not stated) [Doxorubicin.HCl], the cell number stood at 59.6 ± 3.9 in assay [1] and 17.1 ± 3.7 in assay [2]. Moreover, the H1.0 immunofluorescence intensity in assay [3] was 132 (active); in assay [4], 1430 (active).
For `Cc1[nH]c2ccccc2c1CCNC(=O)c1cccs1` [N-[2-(2-methyl-1H-indol-3-yl)ethyl]-2-thiophenecarboxamide], the cell number came to 102 in assay [1] and 95.5 in assay [2]. The values for the H1.0 immunofluorescence intensity in assay [3] and in assay [4] were 97.1 (inactive) and 92.8 (inactive), respectively.
On the same counts, the results for `O=C(O)CCCCCCCC(=O)O` [Azelaic acid] are 102, 101, 98.2 (inactive) and 89.8 (inactive).
On the same counts, the results for `COC(=O)C1C(O)CCC2CN3CCc4c([nH]c5ccccc45)C3CC21.Cl` (configuration not stated) [Yohimbine hydrochloride] are 99.8, 113, 93.8 (inactive) and 107 (inactive).
The corresponding values for `CN1CCN(CCC=C2c3ccccc3Sc3ccc(S(=O)(=O)N(C)C)cc32)CC1.Cl` [Thiothixene hydrochloride] are 95, 107, 98.5 (inactive) and 96.8 (inactive).
For the molecule `O=C(O)c1cc(-c2ccc(F)cc2F)ccc1O` [Diflunisal], the cell number in assay [1] stood at 102; in assay [2], 100. In addition, the H1.0 immunofluorescence intensity in assay [3] is 96.1 (inactive); in assay [4], 115 (inactive).
The corresponding values for `CCCC[C@@H](C=O)NC(=O)[C@H](CC(C)C)NC(=O)[C@H](CC(C)C)NC(C)=O` are 47.1, 32.2, 160 (active) and 150 (active).
Regarding `CCC(C)C(=O)OC1CC(C)C=C2C=CC(C)C(CCC3CC(O)CC(=O)O3)C21` (configuration not stated) [Lovastatin], the cell number in assay [1] amounted to 99.4; in assay [2], 80.8. The H1.0 immunofluorescence intensity is 119 (inactive) in assay [3] and 106 (inactive) in assay [4].
